Consider eight compounds from PubChem BioAssay (NCI).

Structures are written as SMILES. The panel holds about 83,000 compounds, 20% with a hit somewhere; the sample as a whole holds those more often.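 Method: cells in 96-well plates; compound added at one concentration; 48 h incubation; percent growth measured; values under 10 scored active.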 A number with no mark means an inactive call. The source made the active and inactive calls.

Among the test systems are NCI-H23 lung; NCI-H226 lung; NCI-H322M lung; HOP-62 NSCLC; NCI-H460 lung; HOP-92 NSCLC; NCI-H522 lung; A549/ATCC NSCLC; 786-0 renal; DU-145 prostate; K-562 leukemia; MALME-3M melanoma; MDA-MB-231 breast; RXF 393 renal; SF-268 CNS; SF-295 CNS; SF-539 CNS; UACC-257 melanoma.
Holding throughout (assay): NCI-60 one-dose screen, 48 h (100 = growth as untreated, 0 = no growth, -100 = all killed)
What all share (details): 10 µM unless noted

For `NC(=O)CC1(O)C=C(Br)C(=O)C(Br)=C1`, the growth in the assay on NCI-H23 lung was 57.3%; with NCI-H226 lung, -57.6% (active); in the assay with NCI-H322M lung it was 113%; in the assay on HOP-62 NSCLC, 108%; in the assay on NCI-H460 lung, 104%; with HOP-92 NSCLC, -50.9% (active). For the same compound, the growth with NCI-H522 lung was -49.7% (active); in the assay with A549/ATCC NSCLC, 112%; in the assay on 786-0 renal, 70.8%; in the assay on DU-145 prostate it was 105%; in the assay on K-562 leukemia it was -29.6% (active); with MALME-3M melanoma it was -34.3% (active). Also, the growth with MDA-MB-231 breast is 113%; with RXF 393 renal it was -32.6% (active); in the assay with SF-268 CNS, 89.3%; in the assay on SF-295 CNS it was 115%; in the assay with SF-539 CNS it was 96.1%; with UACC-257 melanoma, 80.9%.

For the compound `CN=C1C=CC(=C(c2ccc(N(C)C)cc2)c2ccc(N(C)C)cc2)C=C1`, the growth in the assay on NCI-H23 lung was -8.66% (active); in the assay with NCI-H226 lung it was 6.94% (active); in the assay with NCI-H322M lung, -25.8% (active); in the assay on HOP-62 NSCLC, -23.4% (active); in the assay on NCI-H460 lung, -49.4% (active); with HOP-92 NSCLC it was -39.1% (active). In addition, the growth with NCI-H522 lung was -36.8% (active); in the assay with A549/ATCC NSCLC, -23.6% (active); in the assay on 786-0 renal it was -63.1% (active); with DU-145 prostate it was -6.79% (active); in the assay with K-562 leukemia, 2.18% (active); with MALME-3M melanoma, -56.6% (active). The growth in the assay on MDA-MB-231 breast was -46.9% (active); in the assay with RXF 393 renal it was -50.8% (active); in the assay with SF-268 CNS, -56.5% (active); in the assay with SF-295 CNS, -30.4% (active); in the assay with SF-539 CNS, -38.3% (active); in the assay with UACC-257 melanoma, -43% (active).

Consider `CCOC(=O)c1c(C)nc2c(c1N)/C(=C/c1ccc(OC)cc1)C(=O)N2Cc1ccc(F)cc1`, for which the growth in the assay on NCI-H23 lung is -38.2% (active); in the assay on NCI-H226 lung, 8.52% (active); in the assay with NCI-H322M lung, 9.93% (active); in the assay on HOP-62 NSCLC it was -45.3% (active); in the assay with NCI-H460 lung it was 2.95% (active); with HOP-92 NSCLC, -55.6% (active). Also, the growth in the assay with NCI-H522 lung was -69.6% (active); in the assay with A549/ATCC NSCLC, 12%; in the assay on 786-0 renal, -50.6% (active); with DU-145 prostate, -90.8% (active); in the assay with K-562 leukemia, 4.12% (active); in the assay on MALME-3M melanoma, -21.3% (active). Also, the growth in the assay with MDA-MB-231 breast was -54.7% (active); with RXF 393 renal, -78.6% (active); in the assay on SF-268 CNS it was -23.6% (active); in the assay on SF-295 CNS it was -1.56% (active); in the assay on SF-539 CNS it was -20.5% (active); in the assay with UACC-257 melanoma, -52.7% (active).

With `CC1(C)CC(=O)c2c(ccc(C(=O)C[C@H](N)CO)c2N)O1`, the growth in the assay with NCI-H23 lung is 54.4%; in the assay with NCI-H226 lung, 58.3%; in the assay with NCI-H322M lung it was 15%; in the assay with HOP-62 NSCLC, 22%; in the assay with NCI-H460 lung it was 6.79% (active); in the assay with HOP-92 NSCLC it was 53.7%. The growth was 46.2% in the assay with NCI-H522 lung; 34.7% in the assay with A549/ATCC NSCLC; 77.5% in the assay with 786-0 renal; 38% with DU-145 prostate; 37.1% in the assay with K-562 leukemia; 48.6% in the assay with MALME-3M melanoma. For the same compound, the growth was 54.6% in the assay on MDA-MB-231 breast; 44.1% in the assay on RXF 393 renal; 34.2% in the assay on SF-268 CNS; 42.9% in the assay on SF-295 CNS; 23.7% in the assay with SF-539 CNS; 49.1% with UACC-257 melanoma.

As for `COc1cc(C(=O)/C=C/c2c(-c3ccc(F)cc3)nc3ncccn23)cc(OC)c1OC`, the growth is 39.3% in the assay with NCI-H23 lung; 63.4% in the assay on NCI-H226 lung; 69.9% in the assay on NCI-H322M lung; 68.1% in the assay with HOP-62 NSCLC; 21.6% in the assay with NCI-H460 lung; 23.6% in the assay with HOP-92 NSCLC. Further, the growth is -0.92% (active) in the assay with NCI-H522 lung; 61.1% with A549/ATCC NSCLC; 70.7% in the assay on 786-0 renal; 31.8% with DU-145 prostate; 17.9% in the assay on K-562 leukemia; 50.7% with MALME-3M melanoma. Further, the growth in the assay on MDA-MB-231 breast is 64.4%; with RXF 393 renal, 13.6%; in the assay on SF-268 CNS, 51%; in the assay with SF-295 CNS it was 56.4%; with SF-539 CNS, 28.5%; in the assay with UACC-257 melanoma, 47%.

`CC(C)N(CCOC(=O)Nc1ccccc1Cl)C(C)C`: the growth with NCI-H23 lung was 105%; with NCI-H226 lung, 86.3%; with NCI-H322M lung it was 102%; in the assay on HOP-62 NSCLC, 93.3%; in the assay on NCI-H460 lung, 103%; in the assay with HOP-92 NSCLC it was 84.4%. Also, the growth was 78.6% in the assay with NCI-H522 lung; 98.4% in the assay with A549/ATCC NSCLC; 98.8% in the assay with 786-0 renal; 105% in the assay with DU-145 prostate; 104% in the assay with K-562 leukemia; 104% in the assay on MALME-3M melanoma. The growth in the assay with MDA-MB-231 breast is 106%; in the assay with RXF 393 renal, 108%; in the assay with SF-268 CNS, 101%; in the assay with SF-295 CNS, 104%; in the assay with SF-539 CNS it was 104%; with UACC-257 melanoma, 99.1%.

In the case of `CCCCCOC(=O)c1cccc(NC(=O)CN(CC)CC)c1`, the growth in the assay on NCI-H23 lung is 102%; with NCI-H226 lung, 96.7%; in the assay on NCI-H322M lung it was 97.6%; in the assay on HOP-62 NSCLC it was 86.8%; in the assay with NCI-H460 lung it was 111%; in the assay on HOP-92 NSCLC it was 75.6%. Further, the growth in the assay on NCI-H522 lung is 62%; with A549/ATCC NSCLC, 95.7%; with 786-0 renal it was 81.2%; in the assay with DU-145 prostate, 104%; with K-562 leukemia it was 103%; in the assay with MALME-3M melanoma, 94.8%. Further, the growth with MDA-MB-231 breast is 117%; with RXF 393 renal it was 106%; in the assay on SF-268 CNS, 104%; in the assay with SF-295 CNS it was 96.1%; in the assay with SF-539 CNS, 98.6%; with UACC-257 melanoma, 105%.

`O=C(/C=C/C12c3ccccc3C(c3ccccc31)C1C(=O)NC(=O)C12)c1ccc(Cl)cc1` (centres undefined): the growth in the assay on NCI-H23 lung is -2% (active); in the assay on NCI-H226 lung, -22.3% (active); with NCI-H322M lung it was 2.94% (active); in the assay on HOP-62 NSCLC it was 6.96% (active); in the assay with NCI-H460 lung, -43.7% (active); in the assay with HOP-92 NSCLC, -15.2% (active). Moreover, the growth with NCI-H522 lung is 11.4%; in the assay on A549/ATCC NSCLC it was 15.4%; in the assay with 786-0 renal, -9.5% (active); in the assay with DU-145 prostate it was 8.95% (active); with K-562 leukemia, 8.8% (active); in the assay on MALME-3M melanoma, -37.4% (active). Further, the growth was -24.4% (active) in the assay with MDA-MB-231 breast; -75.8% (active) in the assay on RXF 393 renal; 29.9% with SF-268 CNS; 4.52% (active) with SF-295 CNS; -34.2% (active) in the assay with SF-539 CNS; 25.3% in the assay with UACC-257 melanoma.
